Data taken from the supplement of paper PMC12632987.

Molecular target: T1, USP38, Q8NB14
T1 chain: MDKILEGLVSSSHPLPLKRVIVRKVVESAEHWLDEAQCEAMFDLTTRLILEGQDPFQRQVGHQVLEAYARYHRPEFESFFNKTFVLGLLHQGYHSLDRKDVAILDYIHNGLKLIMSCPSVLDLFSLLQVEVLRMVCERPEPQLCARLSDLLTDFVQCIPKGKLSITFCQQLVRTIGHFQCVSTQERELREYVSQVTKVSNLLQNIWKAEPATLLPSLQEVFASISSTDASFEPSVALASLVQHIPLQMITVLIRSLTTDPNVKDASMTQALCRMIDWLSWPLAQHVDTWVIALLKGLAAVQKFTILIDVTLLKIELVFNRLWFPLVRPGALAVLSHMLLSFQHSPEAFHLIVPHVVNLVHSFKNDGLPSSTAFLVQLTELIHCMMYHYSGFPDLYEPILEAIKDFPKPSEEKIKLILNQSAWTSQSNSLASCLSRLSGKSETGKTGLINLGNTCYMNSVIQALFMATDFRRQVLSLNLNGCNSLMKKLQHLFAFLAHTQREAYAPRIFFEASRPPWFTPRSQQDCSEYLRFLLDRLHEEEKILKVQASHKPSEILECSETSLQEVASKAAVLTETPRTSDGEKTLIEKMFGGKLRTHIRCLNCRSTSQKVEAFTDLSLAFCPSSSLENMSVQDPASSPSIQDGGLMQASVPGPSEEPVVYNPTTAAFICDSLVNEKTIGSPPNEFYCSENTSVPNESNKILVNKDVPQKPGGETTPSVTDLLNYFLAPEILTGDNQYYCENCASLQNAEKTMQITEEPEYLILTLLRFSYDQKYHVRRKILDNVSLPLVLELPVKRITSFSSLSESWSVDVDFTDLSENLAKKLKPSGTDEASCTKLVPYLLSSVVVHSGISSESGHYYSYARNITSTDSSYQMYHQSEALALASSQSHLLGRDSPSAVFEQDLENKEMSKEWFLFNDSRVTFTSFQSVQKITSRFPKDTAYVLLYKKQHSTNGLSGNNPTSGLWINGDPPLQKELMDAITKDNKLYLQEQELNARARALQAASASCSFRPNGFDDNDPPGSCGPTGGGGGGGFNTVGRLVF
Assay: median log2 fold change of GCK-ALFA target abundance (FLAG IP / Myc IP barcode read proportion) (log2 ratio); each designed protein is fused to an ALFA-tag nanobody in HEK293 cells to bring the named protein to FLAG-tagged glucokinase (GCK); Myc marks an untargeted standard; higher = target protein stabilised (more abundant)
Conditions: target protein: 3xFLAG-MCP-GCK-ALFA reporter; HEK293 landing pad (RPLP)
Method in brief: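 Binders fused to an ALFA nanobody were recombined as a library into HEK293 landing-pad cells, which were induced with 2 μg mL^−1 doxycycline and then transfected to express a FLAG-tagged target and a Myc-tagged standard. After 48 h, circular RNA barcodes recovered by anti-FLAG and anti-Myc immunoprecipitation of lysates were reverse transcribed, amplified and sequenced. Each binder's target abundance is the median log2 ratio of FLAG to Myc barcode read proportions, from barcodes present at ≥10^−7 in both replicates, binders carrying ≥3 barcodes per replicate, a 10^−6 pseudocount and pooled replicates.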

Binder	median log2 fold change
usp_38_diff_out_2_61_512 (protein) SEELEEKAKKIKELIEEAKKLVEEIEKELDTADLAELEKKLKEAEEVINKAIDELEELYKKAVLLGDEEAIKKANELWDELGEVAARYNEVRRRLTERKL	0.151
usp_38_diff_out_3_136_525 (protein) SVAEAREQIKALEATAKALKESMLKLVEELLKDPNVTPEDLRELKEIVLDSFEDIKAEVEKIKKAHPEVKAEADAAIKKIEAYKKEVEAAFDAAIAAKEA	-0.268
usp_38_diff_out_3_136_526 (protein) SVAAVKAQIKALEATARALKEDMLKLVEELLKDPNVTPEDLESLKKIVLDSFDDIIKEVEELAKKYPEVKEEAEKAIKKIEEYRDEVKKAFDEAIKEKKA	0.0442
usp_38_diff_out_2_35_494 (protein) SSAERAAREALLAEIDAKIDEAVALTREALELLAEINAPEEEFDELFKTYDAAMTALTTAARLVREGAPQEEIEKAKAKAEAALAKLKALLEEAKKRAKE	-0.0997
usp_38_diff_out_3_124_516 (protein) MKAEKLYEELKKLLKEIEKLIKEAKKELNKDLEELKKLLKELDKKLDELSKVFMELHELAAEDPRYRPLLKEARKESNKVITEATKVKLEALERLAEEEE	0.0275
usp_38_diff_out_2_141_476 (protein) SEADELFREAFEREARAVAEEARKLIPKRLAIAERLAARGDLASLEERRTRVRAQAGAFRAMAEELEEMGGRPEVIELLRATAAELEEAAARIEELIAKL	-0.698
usp_38_diff_out_3_124_514 (protein) SRAEALFAKLKELLAKAEELIKKAEEELDKNLEELKKLLEELDKVMDEASRVFMELHELAAEDPAHRPLLKEARAASNKVVTRYTEVVLKALERLAEAEE	-0.179
usp_38_diff_out_3_136_523 (protein) MLEEVRERVRRLEETAVSLKESMLKLIEELKKDPNVTPEDVEELRKVVLDAFDSLKAEVKEIQERYPEVKEEAEKALETIEKKKKEVDKAFEELIKEKKA	-0.217
usp_38_diff_out_3_136_522 (protein) SVAAVKAEIERLKATADEMKKSTLRLIAELSKDPNVTPEDVESLKKVVLDSYQDLKDDVKALKAANPEVAAQADAALAAIDANAAEVKAAFDALLKEKKA	-0.0509
usp_38_diff_out_3_65_529 (protein) KVEEEIKKAKKYLEEARKIIEELKEKVKTDPTITEEEVNEMLDEAADLIVKAGEALRKARKLNPDEEQKKEIEKLEKELDELIDEYTEAGREAFLAVGER	0.0941
usp_38_diff_out_2_61_511 (protein) NKELEEQIKEIKKLIEEAKKLVEELEALLDTADEATLEKLLEEAEKVLNKAIDLLVQAFEQAHEAGDEEALKQLDELWDELGKVAARLREARERLTRRRR	0.412
usp_38_diff_out_2_35_489 (protein) SEEEEEFRREARERLDKLADEVNDTTRETLEALAEADAPLEEIERVLEESDKAFKAIAEAYRLIREGASREEIEEALKKAEEKVKEFKKYAEEVLKRLKE	0.192
usp_38_diff_out_2_61_507 (protein) SAELQAQAERIEALLAQAEALIAELEAQLDTADEATLRALLAEAQAVLDEAIDLLVELYLRAHEAGDEEALAQADALWDRLGAVAARLRRAREALTDRLS	-0.299
usp_38_diff_out_3_136_524 (protein) ATAAAKAQIKALEATAKALKEDSLKLVKELLEDPNVTPEDLESLKKIVLSSFDDLIAEVKAIKAAHPEVAAEADKAIKAIEEYKKEVEKAFNEAIAKKKA	-0.221
usp_38_diff_out_2_113_472 (protein) DPEEKKKEAELYKDIITEGADQLLELAKKGKLTPDRTAVMTAGIVHAAEVAYELDPSVKPTIEEVIKKLEEVYELVKDKNPEVAKIIEEAIKKLKEILKK	0.269
usp_38_diff_out_2_35_493 (protein) SMEERREREERLKEIGARIDEAHELTREALELLAEIDAPQERFDRLFATYDAAMRALTAEARAVREGAPQEEIDRLRAEAEAALAELKALLAEARKLAAE	-0.077

Binder	median log2 fold change
usp_38_diff_out_3_136_519 (protein) STEEVKEEIKRLEATAESMKESTLKLIEELSKDPNVTPEDVEELKKVVLSAFQDLKDDVKALKEAHPEVKEEADKAEAKIEAYKAEVEAAFDALIAEKKA	0.188
usp_38_diff_out_2_61_509 (protein) SEELKKKAEEIEKLLREARELIAEARAGLDTRDPAELRALLREAERVLDEAIDLLVEFYEEAVEAGDEEALKKADELWDELGRAAKELRELRERLTERVR	0.28
usp_38_diff_out_3_124_515 (protein) AEAEALLAELEELLERAEELIERAEEELDGDLERLRELLEELDEVLDELSAVFMRLHELAAEDPSHRPLLKEARKRSNEVITRATEVRLRALERLAEAAE	0.0853
usp_38_diff_out_3_124_513 (protein) AEAEKLAKELDKALKELEKLIKEAEKELDKDPEKLKKLLEEADETLDRAAGLYMQLHELAAEDPSTRPLLKKAREKANKVIDRYTEVRTKALERLAELEE	-0.564
usp_38_diff_out_2_61_508 (protein) SEELEEKLEEVRRLLEEARRLIEELRRRLDTADEATLRALLREAESVLNEAIDLLIEVYNEAHELGDEETLEKADELWDELGRVAAELRRAREEFTDRVR	-0.394
usp_38_diff_out_2_113_474 (protein) DPEERRKEAELYRDIILEGAEQLLRLAKAGRLTPDRTKVMLGGIVHAAEEAYELDPSVKPTIEEVIKKLEEVYELVKDKNPEVAAEIKEAIEKLKEILKK	-0.0131
usp_38_diff_out_3_136_527 (protein) ATAAVRARIRALEETARELKRSSLRLVEELLKDPNVTPEDLEELRKIVLDSFRDLEEEVRRLAAAEPAVAEEARRAEEEIRRYREEVERAFEEAIAAKKA	-0.205
usp_38_diff_out_2_35_491 (protein) AAAEAARREEIRRRIDEMVDEANELTAETLEKLAEADAPDEKFEELFEAYDELMRLLARTYRLIREGAPLEEIERALEEAERKLEEFKKLAEELKKEAEE	0.305
usp_38_diff_out_3_65_528 (protein) GVEELLARAEEALRRLEEVIREAEEALKRAEELSAEELDELIRRATRVALEAERIRRELRRAGDSPEIRAAIARLEEAIERLNEVIERLTEALTAKLIAE	0.193
usp_38_diff_out_3_124_518 (protein) SEAEELVAKAKELLEKLTKVLEEAEKALDKDLEKAEKLLKEADELLTELSAALLRLRDLAMADPSWRPALKEIEAKANEVIDKYTEVATKFFEKKAEAQE	-0.761
usp_38_diff_out_2_35_490 (protein) MEEEEAFRKKVKEELDKMQDEAHEATTETLELLAEADAPLERFDELMRKYDEFMEAAAKTYKLIEEGASKEEIEKALKEAREKYKEFMEFAEKLKKEVAA	0.00989
usp_38_diff_out_3_124_517 (protein) SRADELAAEARATLAELNATLAELEAALDTDLERARELAARADELLARLSGLLLELRDLAREDPRYRPTLKELEAEANAAIDRYTELMTRLFEKEAEAAA	-0.553
usp_38_diff_out_2_35_492 (protein) SEEEEKAREEARKEIDELTDELNKTTSETLEALAEADAPLEKFDELMAKYSEAARALAATYKLIQEGAPLEEIEKALKEAKEAVEAFKKFAEELLKEAKA	0.112
usp_38_diff_out_2_113_475 (protein) DPEVREEIREAALSNLLSSLEELLKIAKENRRSEETMRMMVRGVIEAALELIRELNLPEEDVKKILELLEEVRKALAEKNPELAKLAQEGIEELRKAAEE	0.205
usp_38_diff_out_2_61_510 (protein) NKELEKMIKEIEAKIKEAKALVDELEAGLDTLDEETLEALLAEARAVLDEAIDLLVKAYELAHELDDKEALERLDKLWDELGEVAARLREARERFTRRRR	0.4
usp_38_diff_out_3_65_530 (protein) KVEEKLKEAEEHLEKAEELVEELRRLTEEDPTLTADEVVEMLDKIDDELVAAGKAIEEAKKLNPTPEQKKKIEELEKRLDELIDRRIEAAEEAFLRVGEA	0.137
